Bioassay records deposited in PubChem by several laboratories.
PHOSPHO1 block: blocks human PHOSPHO1 phosphatase activity; recombinant PHOSPHO1, absorbance phosphatase assay; inhibition, % at 13.3 µM; hit rate 1.1% among 290,000; in the data active means inhibition above about 60%
Target sequence (Q8TCT1 whole entry, looked up): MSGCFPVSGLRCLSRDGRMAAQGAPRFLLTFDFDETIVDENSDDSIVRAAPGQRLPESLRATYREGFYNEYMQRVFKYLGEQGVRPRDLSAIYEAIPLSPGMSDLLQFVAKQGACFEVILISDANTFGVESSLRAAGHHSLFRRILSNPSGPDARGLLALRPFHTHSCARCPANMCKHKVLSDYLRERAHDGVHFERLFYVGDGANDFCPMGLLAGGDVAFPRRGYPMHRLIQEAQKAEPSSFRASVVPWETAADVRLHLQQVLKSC
SKKanGAS inh: inhibitors of SKKanGAS S. pyogenes growth in kanamycin (SK-promoter or general growth effect). inhibition, % at 7.5 µM. BacTiter-Glo, 6 h. hit rate 1.3% among 300,000;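 active means mean replicate score, as percent of positive control median, at least 50; inconclusive means mean below 50 but one replicate at or above 50; inactive means mean and every replicate below 50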;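 further: strain carries kanamycin resistance gene driven by streptokinase promoter and grows in 40 µg/ml kanamycin; loss of luminescence reflects streptokinase promoter inhibition or plain growth inhibition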
Platelet DG rel: modulates dense granule release in human platelets. human platelet-rich plasma, SFLLRN dense granule ATP release, luminescence. inhibition, %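 (compounds screened at 7.5 µM in platelet-rich plasma)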. hit rate 0.22% among 300,000;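 active means mean replicate score, as percent of positive control, at or above 50; inconclusive means mean below 50 but at least one replicate at or above 50; inactive means mean and every replicate below 50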
WT yeast gro inh: growth inhibition of WT yeast, mitochondrial fusion screen; mitochondrial fusion phenotypic screen, WT strain; inhibition, % at 10 µM; hit rate 2.1% among 190,000; AID 1362; in the data active means inhibition above about 58%; tested in S. cerevisiae
Rtt109 Vps75: inhibitors of Candida albicans Rtt109/Vps75 histone acetyltransferase; inhibition, % at 34.9 µM; hit rate 0.16% among 330,000; Q5AAJ8; purified Rtt109/Vps75, ThioGlo CoA-SH fluorescence, 4 h;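 active means inhibition of at least 50% in every replicate; inconclusive means best replicate reaches 50% inhibition but some replicates fall short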
Target sequence (Q5AAJ8 whole entry, looked up): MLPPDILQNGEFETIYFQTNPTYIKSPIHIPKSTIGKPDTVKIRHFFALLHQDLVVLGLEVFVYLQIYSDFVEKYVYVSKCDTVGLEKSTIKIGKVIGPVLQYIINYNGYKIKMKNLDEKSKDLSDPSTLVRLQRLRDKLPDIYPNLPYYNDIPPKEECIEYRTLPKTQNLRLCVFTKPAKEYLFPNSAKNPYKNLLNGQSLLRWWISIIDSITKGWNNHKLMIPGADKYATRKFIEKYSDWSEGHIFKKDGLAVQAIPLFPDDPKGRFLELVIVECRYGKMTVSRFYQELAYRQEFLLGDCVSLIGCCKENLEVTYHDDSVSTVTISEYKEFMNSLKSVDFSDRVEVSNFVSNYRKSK
TPT1 inh: C. albicans TPT1 enzyme inhibition; recombinant caTPT1, FP RNA substrate dephosphorylation; inhibition, % at 5 µM; hit rate 0.81% among 300,000;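 active means inhibition above the mean of all tested compounds plus 3 SD, set per screening campaign, cut at about 24% in these data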
Numbers stand for hits; i = inactive; ? = inconclusive; nt = no result given. An excerpt weighted towards active compounds, which were near 3.9% of everything screened.

SMILES	PHOSPHO1 block	SKKanGAS inh	Platelet DG rel	WT yeast gro inh	Rtt109 Vps75	TPT1 inh
COC(=O)c1sccc1NC(=O)Nc1ccccc1C	i	nt	nt	nt	i	nt
C#CCOCCOCCOCCNc1nc(N2CCN(C(=O)[C@H](CCCN=C(N)N)n3cc(C(N)[C@@H](C)CC)nn3)CC2)nc(N2CCN(C(=O)[C@H](CCC(=O)O)n3cc([C@@H](N)CC(N)=O)nn3)CC2)n1 (stereo partly drawn)	nt	nt	nt	nt	i	nt
O=C(c1ccc(CNS(=O)(=O)c2ccc(Br)cc2)cc1)N1CCCCCC1	i	i	i	nt	i	i
COc1ccc(S(=O)(=O)N2CCN(C(=O)CCCN3C(=O)NC4(CCCC4)C3=O)CC2)cc1	nt	nt	nt	nt	i	nt
O=C1SC(SCc2ccccc2)=N/C1=C\c1ccco1	i	i	i	i	i	i
Cc1cc(C(=O)Nn2c(C3CCCCC3)nc3ccccc3c2=O)ccc1[N+](=O)[O-]	i	i	i	74	i	i
Cc1ccc(S(=O)(=O)N2CCN(C(=O)COC(=O)Cc3cccc(C(F)(F)F)c3)CC2)c(C)c1	nt	i	i	nt	i	i
CCc1nc2ccc(C(=O)NCCc3ccc(OC)c(OC)c3)cc2nc1CC	i	i	i	nt	i	i
CCn1c(=O)c(C(=O)NNC(=O)c2ccc(Cl)cc2Cl)c(O)c2ccccc21	i	75	i	nt	i	i
Cc1cccc(Nc2nc(-c3ccc4c(c3)OCCO4)cs2)c1	73.1	i	i	i	i	i
CC(=O)c1cccc(S(=O)(=O)N2CCC(C(=O)O)CC2)c1	i	i	i	i	58.3	i
C[C@@H](NC(=O)c1ncn(Cc2ccccc2)c1C(=O)N[C@H](C)c1ccccc1)c1ccccc1	nt	nt	nt	nt	i	nt
CCOc1cccc2c1OC1(C)CC2NC(=O)N1c1cccc(C(=O)NCc2ccccn2)c1 (stereo not drawn)	i	i	i	nt	i	i
C/C(CCC12CC3CC(CC(C3)C1)C2)=N\NC(N)=S	i	i	i	78	i	i
CCCNC(=O)C(Cc1cccc(OC)c1)NC(=O)c1ccc(C(C)(C)C)cc1 (stereo not drawn)	nt	nt	nt	nt	i	nt
CCCCCCCCCC(=O)NNC(=O)c1c(O)c2ccccc2n(CCC)c1=O	i	101	i	i	i	i
CC(C)Cn1c2c(c(O)c(C(=O)Nc3ncccc3O)c1=O)CCCC2	i	89	i	i	i	i
CC1=C(C(=O)Nc2ccc([N+](=O)[O-])cc2)C(c2cccc(C(F)(F)F)c2)NC(=S)N1c1ccccc1 (stereo not drawn)	i	50	i	i	i	i
c1ccc2c(-c3c[nH]c4ccccc34)c3ccccc3nc2c1	i	?	i	79	i	i
Cn1c(O)c(N=NC(=O)c2cc(-c3cccs3)nc3ccccc23)c2ccccc21	i	80.0	i	i	i	i
Oc1ccc(CNc2ccc(F)cc2)c2cccnc12	95	i	i	i	i	i
CCOC(=O)c1c(C)[nH]c(C2=NNC(=Nc3ccccc3)SC2)c1C	i	nt	i	65	i	nt
CC(C)C(C(=O)Nc1cccnc1)N1C(=O)c2ccccc2C1=O (stereo not drawn)	i	i	i	i	52.9	i
C(#Cc1c(-c2ccsc2)sc2ccccc12)c1ccsc1	nt	nt	nt	nt	i	nt
Cc1ccc(NC(=O)COC(=O)COc2cccc3c2OC(C)(C)C3)cc1S(=O)(=O)N1CCOCC1	nt	i	i	nt	i	i
SMILES	PHOSPHO1 block	SKKanGAS inh	Platelet DG rel	WT yeast gro inh	Rtt109 Vps75	TPT1 inh
OCCN(Cc1ccccc1)CC(O)COc1ccc(-c2ccccc2)cc1 (stereo not drawn)	i	i	i	66.0	nt	i
CCCCc1nc2cc(C(=O)N3CCC(OCCOC)CC3)ccc2o1	i	63.3	i	nt	i	i
O=C1CCC/C=C\C[C@@H](CC(=O)N(CCO)Cc2ccccc2)C(=O)N[C@H](c2ccccc2)CO1	nt	nt	nt	nt	i	nt
CS(=O)(=O)N1N=C(c2cccs2)CC1c1ccccc1O (stereo not drawn)	60	i	i	i	i	i
COCCCn1c(=NC(=O)c2ccncc2)c(C#N)cc2c(=O)n3cccc(C)c3nc21	i	i	i	i	i	i
Cc1ccc(S(=O)(=O)N2CCN(C(=O)COC(=O)c3ccccc3OC(F)F)CC2)c(C)c1	nt	nt	nt	nt	i	nt
CCc1ccc(-c2nc(SCC(=O)N(CC)C3CCS(=O)(=O)C3)n[nH]2)cc1 (stereo not drawn)	nt	i	i	nt	i	i
O=C(CCSc1ccc(Cl)c(Cl)c1)NC12CC3CC(CC(C3)C1)C2	i	65.4	i	i	i	i
Cc1oc2c(CN3CCCC(C)C3)c(O)ccc2c(=O)c1-c1ccccc1 (stereo not drawn)	i	i	nt	nt	i	i
Oc1ccccc1/C=N/Nc1ccccc1	i	i	i	79	i	i
COc1ccccc1C(=O)c1cc2ccc(O)cc2oc1=O	i	i	i	i	i	i
O=C(Nc1nnc(-c2ccc(Cl)cc2)o1)C1=COCCO1	i	i	i	i	i	i
CCCCN(C(=O)c1c(C)noc1C)c1c(N)n(CCC)c(=O)[nH]c1=O	nt	nt	nt	nt	i	nt
O=C(NNC(=O)c1ccccc1C(F)(F)F)c1csc(N2CCOCC2)n1	i	i	i	nt	i	i
CCN(CC)c1nc(NN)nc(Nc2ccc(C)c(Cl)c2)n1	nt	104	i	nt	i	i
O=C1C=C(c2cccc(CO)c2)C[C@@H](c2ccc3c(c2)OCO3)C1	nt	nt	nt	nt	i	nt
CC(NC(=O)c1ccccc1F)C1CC1 (stereo not drawn)	i	i	i	nt	i	i
CCc1ccc(-c2cc(-c3n[nH]c(=S)n3CC)c3ccccc3n2)cc1	i	i	i	i	nt	i
S=c1nc(-c2sccc2OCc2ccc(Cl)cc2Cl)[nH][nH]1	i	i	i	64.4	i	i
COc1ccc(Nc2nc(-c3ccccc3)c3ccccc3n2)cc1	i	i	i	64	i	i
CCN1CCN(S(=O)(=O)c2cc3c(cc2Cl)NC(=O)CO3)CC1	i	i	i	nt	i	i
O=C(Cn1ncc2c3ccccc3n(Cc3ccccc3F)c2c1=O)NCC1CCCO1 (stereo not drawn)	i	i	i	nt	i	i
Cc1cc(-c2csc(N)n2)c(C)n1Cc1ccco1	61	i	i	i	i	i
CC1CCC2(CC1)NC(=O)N(CC(=O)N1c3ccccc3CC1C)C2=O (stereo not drawn)	nt	nt	nt	nt	i	nt
COc1ccc(CNc2oc(Cc3cccc4ccccc34)nc2C#N)cc1	i	54.1	i	i	i	i
SMILES	PHOSPHO1 block	SKKanGAS inh	Platelet DG rel	WT yeast gro inh	Rtt109 Vps75	TPT1 inh
Cc1ccc(C(=O)n2cnnc2N)cc1	i	i	i	i	i	i
COc1ccc(OC)c(CNS(=O)(=O)c2c(C)nc3scc(C)n3c2=O)c1	i	i	i	nt	i	i
Nn1c(Cc2cccc3ccccc23)nnc1SCC(=O)NC1CCS(=O)(=O)C1 (stereo not drawn)	90	i	i	i	i	i
CCOC1OC2C(CO)OC(n3cnc4c(N)ncnc43)C2O1 (stereo not drawn)	i	i	73.8	i	i	i
CC(=O)OCC1=C(C(=O)O)N2C(=O)C(NC(=O)C(C)Cn3nc(C)c(Cl)c3C)C2SC1 (stereo not drawn)	i	100.9	i	i	i	i
CC(C)Oc1ccccc1OCCCOc1cccc2cccnc12	i	i	i	81	i	i
O=C(NC1CCCCC1)c1cccc(N2C(=O)CCC2=O)c1	nt	nt	nt	nt	i	nt
CC(C)C(c1nnnn1C(C)(C)C)N1CCOCC1 (stereo not drawn)	i	i	i	i	i	i
COc1ccc(C(=O)N/C(=C\c2cccc3ccccc23)C(=O)N2CCN(C)CC2)cc1	nt	nt	nt	nt	i	nt
COc1ccccc1C(=O)NCCC(=O)Nc1ccc(S(=O)(=O)N2C(C)CCCC2C)cc1 (stereo not drawn)	nt	nt	nt	nt	i	nt
Brc1ccc(/C=N/Nc2nc3ccccc3o2)cc1	nt	i	i	nt	i	i
CO/N=C(\C(=O)N[C@@H]1C(=O)N2C(C(=O)O)=C(COC(N)=O)CS[C@H]12)c1ccco1	i	102.5	i	i	i	i
